# Source: PubChem
# TRb-SRC2 inh: qHTS for Inhibitors of the Interaction of Thyroid Hormone Receptor and Steroid Receptor Coregulator 2 | Potency, µM (highest dose often 106 µM), for the others: at the top dose activity change, negative = inhibition, usual class: inhibitors | actives 0.065% (n = 280,000) | AID 1469, 2008 | TRbeta-SRC2 peptide binding, fluorescence polarization; receptor liganded with 1 µM T3;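 note: plate controls were bound peptide for no effect and peptide without receptor for full effect; nearly all actives have a fitted effect of over 50% in size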
#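 Compounds were added to 0.6 uM TRb ligand-binding domain and 20 nM Texas Red-labeled SRC2 peptide in Tris buffer containing 1 uM T3, incubated 5 hr at ambient temperature, then read by fluorescence polarization.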
# Tau FP inhib: qHTS for Inhibitors of Tau Fibril Formation, Fluorescence Polarization. Microtubule-associated protein tau (Homo sapiens), P10636. K18 P301L tau heparin fibrillization, Alexa594 FP, 6 h. Potency, µM (titrated, usually from 57.7 µM), for inactives: top-dose activity, negative = inhibition, actives largely listed as inhibitors. actives 0.39% (n = 280,000); note: nearly all actives have a fitted effect of over 55% in size
# Target sequence (P10636 561-689 P618L limits assumed): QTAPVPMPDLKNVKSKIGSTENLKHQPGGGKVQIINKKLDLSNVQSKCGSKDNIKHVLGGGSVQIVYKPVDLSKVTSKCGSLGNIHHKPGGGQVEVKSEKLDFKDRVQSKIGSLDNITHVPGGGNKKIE
#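 Human K18 P301L fragment (15 uM unlabeled plus 0.24 uM Alexa 594-labeled) in 100 mM sodium acetate pH 7 with compound, aggregation induced by 20 uM heparin for 6 hr at 37 C. ThT (30 uM) added for 1 hr, then Alexa 594 FP read.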
# TR SRC2 fluor cs: Total Fluorescence Counterscreen for Inhibitors of the Interaction of Thyroid Hormone Receptor and Steroid Receptor Coregulator 2 | AID 1479, 2009 | Potency, µM (highest dose often 106 µM), inactives show top-dose fluorescence change, negative = quenching | actives 0.29% (n = 280,000) | TRb/SRC2 Texas Red total fluorescence interference; active = well fitted curve in either direction with a large enough effect; inconclusive = small, poorly fitted or top-dose-only effect
#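 Flags fluorescent or light-absorbing compounds by total fluorescence, S + 2P, at 555 nm excitation and 632 nm emission. Mixture: 20 nM Texas Red SRC2 peptide, 0.6 uM human TRb LBD, 1 uM T3, 5% DMSO; compound exposure 5 h at ambient temperature.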
# Tau fluor counter: Counterscreen qHTS for Inhibitors of Tau Fibril Formation, Fluorescence Polarization; tau K18 P301L Alexa594 fluorescence, heparin fibrillization; Potency, µM (titrated, usually from 57.7 µM), without a hit: at the highest dose activity change, negative = decrease; actives 0.93% (n = 280,000); AID 1463, 2008; note: nearly all actives have a fitted effect of over 55% in size
#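 Human tau K18 P301L (15 uM unlabeled, 0.24 uM Alexa 594-labeled) in 100 mM sodium acetate pH 7 with 20 uM heparin, 6 hr at 37 C. ThT 30 uM added, 1 hr ambient; Alexa 594 FP and total fluorescence read at 555/632 nm.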
# RGS12 GoLoco inh: qHTS Assay for Inhibitors of RGS12 GoLoco Motif Activity (Red Fluorophore). Gai1:RGS12 GoLoco peptide FP, rhodamine, 10 min. Potency, µM (doses to about 61.6 µM), inactives show top-dose activity, negative = inhibition, hits mostly inhibitors. actives 0.44% (n = 230,000). AID 880, 2007; active = well fitted inhibition curve with a large enough effect, not every such curve was filed as active; inactive = no such curve, though single readings can be large or run the other way; note: nearly all actives have a fitted effect of over 30% in size
# Target sequence (P63096 whole entry, looked up): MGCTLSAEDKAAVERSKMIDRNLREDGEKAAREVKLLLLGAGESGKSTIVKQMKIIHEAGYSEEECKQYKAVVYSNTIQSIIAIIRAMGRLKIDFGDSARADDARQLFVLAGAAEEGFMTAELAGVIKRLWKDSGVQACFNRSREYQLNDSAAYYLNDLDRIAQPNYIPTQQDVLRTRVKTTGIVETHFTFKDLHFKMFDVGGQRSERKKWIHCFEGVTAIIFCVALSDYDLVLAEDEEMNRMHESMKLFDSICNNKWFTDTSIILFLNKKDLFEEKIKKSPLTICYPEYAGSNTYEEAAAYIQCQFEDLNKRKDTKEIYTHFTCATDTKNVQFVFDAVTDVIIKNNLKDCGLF
# Tau fibril ThT: qHTS for Inhibitors of Tau Fibril Formation, Thioflavin T Binding; Microtubule-associated protein tau (Homo sapiens), P10636; recombinant tau K18 P301L (four-repeat tau fragment), heparin-induced fibrillization, ThT fluorescence; Potency, µM (doses to about 57.4 µM), without a hit: at the top dose activity, negative = inhibition, hits mostly inhibitors; actives 2.1% (n = 270,000); note: nearly all actives have a fitted effect of over 55% in size
#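 In this qHTS, human K18 P301L tau is incubated with compound and heparin for 6 hr at 37 C, and Thioflavin T fluorescence then reports fibril load.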
# An asterisk follows results filed as active; u = inconclusive; x = no result given; ! = not confirmed by another sample; [ ] = dose if it differs, or a comment. Compounds with a hit are over-represented: about 3.1% of the library has one in this group of screens. Unless noted, calls come from the whole dose curve; as a rule, active = well fitted curve in the direction sought with a large enough effect; inconclusive = small, poorly fitted or top-dose-only effect, or another doubt; inactive = no such curve, though single readings can be large; an effect the other way counts as inactive or inconclusive. Unless noted, % is set by controls: 0 for no effect and ±100 for the full control effect; potency is the fitted concentration of half-maximal effect.
SMILES,TRb-SRC2 inh,Tau FP inhib,TR SRC2 fluor cs,Tau fluor counter,RGS12 GoLoco inh,Tau fibril ThT
CCn1c(/C=C/N(C(C)=O)c2ccccc2)[n+](CC)c2ccc(Cl)cc21,-16%,9%,-2%,-1%,1.8µM*,-3%
COC(=O)c1sc(-c2ccccc2)cc1NC(=O)Nc1ccc(Cl)cc1,10%,u,-2%,u,x,u
CCOc1ccc(C2C(C(=O)OC)=C(C)NC3=C2C(=O)c2ccccc23)cc1OC (stereo not drawn),-3%,-5%,-6%,16µM*[quencher],x,u
COc1ccc2c(c1)Cc1sc(NC(=O)c3cccs3)nc1-2,u,u,-6%,u,11%,13µM*
COc1ccc(C2NC(=O)c3c(sc4c3CCN(C)C4)N2)cc1O (stereo not drawn),4%,-7%,-3%,-23%,x,5.6µM*
COc1ccc2c(c1)OC/C(=C\c1ccc(OC)c(O)c1)C2=O,-1%,-5%,-5%,u,3%,4.5µM*
COc1cc(/C=C(\C#N)C(=O)c2c[nH]c3ccccc23)cc(OC)c1O,9%,9%,-2%,-8%,194%,16µM*
COC(=O)Cc1[nH]nc2c1C1(C(=O)N(Cc3ccc(Cl)cc3)c3ccccc31)C(C#N)=C(N)O2 (stereo not drawn),2%,-6%,-1%,-17%,3%,-6%
CCOc1cc(/C=N/NC(=O)Nc2ccccc2)ccc1O,5%,14%,-7%,-28%,3%,u
Cc1ccc(NC(=O)C2CCCN2S(=O)(=O)c2ccc3nc(-c4ccccc4)[nH]c3c2)cc1C (stereo not drawn),0%,u,-1%,32µM*[quencher],x,-15%
CCCCN(C)c1c(N2CCC(C(=O)OCC)CC2)c(=O)c1=O,-5%,-2%,-1%,10%,0%,x
CCOc1ccccc1NC(=O)Nc1ccc2nc(N3CCN(C)CC3)cc(C)c2c1,-2%,5%,-2%,10µM*[quencher],x,14µM*
C=C1C(=O)O[C@@H]2C[C@@H](C)[C@@H]3C=CC(=O)[C@@]3(C)[C@@H](OC(C)=O)[C@H]12,-5%,u,-3%,-20%,-5%,4µM*
CC1CCc2c(sc(Nc3nc4c(F)cccc4s3)c2C(N)=O)C1 (stereo not drawn),6%,7%,-23%,16µM*[quencher],6%,u
CC(C)CC(=O)n1nc(-c2ccco2)nc1NCc1ccc(Cl)cc1,5%,-8%,-9%,-11%,x,-2%
COc1ccc2nc(N3C(=O)/C(=C/c4ccc(Cl)cc4)NC3=S)sc2c1,-4%[53 µM],0%,-1%[53 µM],-11%,122%,1.1µM*
O=C1C(Cl)=C(N2CCCCC2)C(=O)C(Cl)=C1c1cnc(N2CCCCC2)s1,-13%,22µM*,-16%,u,-14%,16µM*
COc1ccccc1NC(=O)CN1CCN(Cc2ccccc2)CC1,0%,3%,-11%,-11%,3%,-14%
Cc1cc(C(c2ccc(C)o2)c2ccc(C)o2)c(O)c([N+](=O)[O-])c1,-1%,-6%,-5%,-26%,-10%,u
C=CCOc1c(Cl)cc(CNc2ccc(C)c(Cl)c2)cc1OC,-8%,7%,-3%,u,7%,u
O=C(Cc1coc2ccc3ccccc3c12)NC1CCCc2ccccc21 (stereo not drawn),6%,-8%,-21%,-16%,2%,-7%
CCN1CCN(C(=O)c2ccc(OCC(=O)Nc3ccc(F)cc3)c(OC)c2)CC1,3%,2%,0%,1%,0%,1%
CCCC(=O)Oc1c(Sc2ccc(C)cc2)c(C)nn1-c1ccccc1,1%,u,-2%,-28%,x,25µM*
c1ccc(NC2=Nc3cccc4cccc2c34)cc1,-4%,13%,-2%,u,2%,u
CCNC(=O)COC(=O)c1cc(S(=O)(=O)N2CCCCC2)ccc1C,-6%,-15%,-2%,-13%,0%,-4%
SMILES,TRb-SRC2 inh,Tau FP inhib,TR SRC2 fluor cs,Tau fluor counter,RGS12 GoLoco inh,Tau fibril ThT
Nc1[nH]ncc1N=Nc1ccc(Cl)cc1,-12%,8%,-3%,u,-7%,10µM*
COc1ccc(CN(C(=O)/C=C/c2ccccc2Cl)C2CCS(=O)(=O)C2)cc1 (stereo not drawn),-9%,6%,-2%,-16%,-4%,-8%
COc1ccc(CCNC(=O)c2ccc3nc(-c4ccco4)c(-c4ccco4)nc3c2)cc1OC,u,u,11µM*[quencher],13µM*[quencher],27%,6.3µM*
CCN(CC)C(=O)c1sc(NC(=O)C(C)Sc2nc(-c3ccccc3)cc(C(F)(F)F)n2)c(C(=O)OC)c1C (stereo not drawn),-4%[11.2 µM],u,2%[11.2 µM],-26%,x,25µM*
COc1ccc(-c2nc(SCC(=O)NC3CCCC3)c(-c3ccc(OC)cc3)[nH]2)cc1,-3%,3%,-3%,13µM*![quencher],6%,u
Cc1ccc2nc(-c3ccccc3O)c(Nc3ccccc3C)n2c1,3%,-3%,-1%,-10%,x,-13%
O=C(NCCN1CCCCC1)c1cc(OCC(F)(F)F)ccc1OCC(F)(F)F,1%,5%,1%,-8%,1%,-9%
COc1ccc(/C=N/N=C2/CC(C)(C)Cc3n[nH]c(=O)cc32)cc1,u,0%,3%,0%,28µM*,u
Fc1ccc(-c2noc3ncnc(N4CCN(c5ccccc5)CC4)c23)cc1,-2%,14%,-3%,-25%,x,-9%
O=C(O)c1ccc2oc(=O)n(Cc3ccccc3)c2c1,4%,4%,0%,13%,x,10%
CCOC(=O)CSc1nnc(NC(=O)c2cc([N+](=O)[O-])cc([N+](=O)[O-])c2)s1,-5%[53 µM],0%,-4%[53 µM],-16%,1%,u
COC(=O)C1=C(C)N(CCc2ccc(OC)c(OC)c2)C(=O)/C1=C\N(C)C,-3%,u,-4%,-26%,13%,14µM*
COCCn1ccc2c(OCC(=O)Nc3cccc(C(F)(F)F)c3)cccc2c1=O,-8%,-14%,-1%,-27%,x,u
O=C(Nc1cccc([N+](=O)[O-])c1)Nc1ccc2c(c1)OCCO2,-4%,5%,-9%,14µM*[quencher],7%,u
COc1ccc(-c2nn3c(=O)cc(CN4CCN(S(=O)(=O)c5ccc(C)cc5)CC4)nc3s2)cc1,0%,7%,0%,-16%,x,-18%
